KB-V1 cytotox – kills drug-selected multidrug resistant KB-V1 cells; AID 1347076; KB-V1 MDR cells viability, CellTiter-Glo, 72 h; 3.4% of 400,000 active; Potency, µM (titrated, usually from 46.1 µM), actives largely listed as cytotoxic; note: potency is the fitted concentration of half-maximal effect; % is set by controls: 0 for no effect and ±100 for the full control effect; nearly all actives have a fitted effect of over 60% in size
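Cytotoxicity toward P-gp-expressing KB-V1 cells was determined as loss of CellTiter-Glo luminescence after 72 h at 37 degrees C. Compounds were tested in quantitative HTS format across a concentration range, with curves fitted to normalized data.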
ASM inhibitor – human S-ASM enzyme inhibition | P17405 | placental ASM, HMU-PC fluorogenic substrate, 60 min | Potency, µM (series often up to 57.5 µM), inactives show at the top dose activity change, negative = inhibition, hits mostly inhibitors | 0.006% of 340,000 active; note: potency is the fitted concentration of half-maximal effect
Target sequence (P17405 47-631 limits assumed): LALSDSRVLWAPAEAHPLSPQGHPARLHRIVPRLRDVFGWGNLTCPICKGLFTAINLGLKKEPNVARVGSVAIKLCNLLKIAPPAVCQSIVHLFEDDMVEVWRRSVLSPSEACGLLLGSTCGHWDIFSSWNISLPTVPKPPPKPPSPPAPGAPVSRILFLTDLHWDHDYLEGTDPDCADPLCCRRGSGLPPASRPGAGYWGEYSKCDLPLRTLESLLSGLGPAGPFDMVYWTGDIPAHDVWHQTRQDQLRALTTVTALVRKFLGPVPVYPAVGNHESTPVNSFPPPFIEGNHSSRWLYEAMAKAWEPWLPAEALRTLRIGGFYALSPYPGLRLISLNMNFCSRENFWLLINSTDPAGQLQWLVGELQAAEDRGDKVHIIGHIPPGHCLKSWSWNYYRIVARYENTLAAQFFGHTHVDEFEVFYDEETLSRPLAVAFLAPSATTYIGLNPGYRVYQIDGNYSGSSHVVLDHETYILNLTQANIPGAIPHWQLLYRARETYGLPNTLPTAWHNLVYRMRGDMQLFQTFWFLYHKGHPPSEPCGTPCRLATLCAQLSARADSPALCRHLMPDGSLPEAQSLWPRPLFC
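qHTS format. ASM enzyme prepared from human placenta hydrolyses the fluorogenic substrate HMU-PC0 (9 uM final) over 60 min at 37 °C after a 10 min compound preincubation.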
SW480 rerep – inducers of DNA re-replication in SW480 colon cancer cells; SW480 DNA re-replication, Hoechst DNA content imaging, 48 h; Potency, µM (highest dose often 46.1 µM), without a hit: at the top dose re-replication activation, most hits filed as activators; 1.8% of 340,000 active; AID 624297; note: potency is the fitted concentration of half-maximal effect; % of control where 0% means no effect; nearly all actives have a fitted effect of over 55% in size
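250 cells/well; 23 nL cpd via pin tool; 48 hr, 37 C, 5% CO2; Hoechst 40 min; imager read of total nuclear intensity, ex 405/em 500-530 nm.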
MCF10A rereplic – inducers of DNA re-replication in MCF 10A breast cells. MCF 10A DNA re-replication, Hoechst nuclear intensity, 48 h. Potency, µM (doses to about 46.1 µM), for the others: at the highest dose activity, positive = re-replication, actives largely listed as activators. 2.9% of 350,000 active. AID 624296; note: potency is the fitted concentration of half-maximal effect; % of control where 0% means no effect; nearly all actives have a fitted effect of over 50% in size
Giardia killer – Giardia lamblia killing | Giardia lamblia trophozoite viability | activity change, % at 7.66 µM, hits read low | 0.15% of 340,000 active | AID 540267; in the data active = activity change below about -80%; inconclusive = between about -30% and that limit;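 note: parasites exposed to compound for two days anaerobically before the ATP read; % is set by controls: 0 for no effect and ±100 for the full control effect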
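Killing of trophozoites was scored by loss of ATP luminescence after a 48 hrs anaerobic exposure to compounds at 37 deg C, using 100 cells per well.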
KB-3-1 cytotox – KB-3-1 parental cell cytotoxicity | Potency, µM (titrated, usually from 46.1 µM), most hits filed as cytotoxic | KB-3-1 viability, CellTiter-Glo ATP luminescence, 72 h | 1.4% of 400,000 active | AID 1347075; note: potency is the fitted concentration of half-maximal effect; % is set by controls: 0 for no effect and ±100 for the full control effect; nearly all actives have a fitted effect of over 60% in size
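KB-3-1 parental drug-naive adenocarcinoma cells in DMEM/10% FBS, incubated 72 h at 37 C with pin-transferred compounds across a concentration series. Viability by CellTiter-Glo luminescence; concentration-response curves fitted after normalization.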
The depositor's hits bear a star; i = inactive; ? = inconclusive; . = no result shown; ! = repeats disagree; [ ] = another dose, or the depositor's remark. Most compounds without a hit are left out; they make up all but 6.9% or so of the library. Unless noted, calls come from the whole dose curve; as a rule, active = well fitted curve in the direction sought with a large enough effect; inconclusive = small, poorly fitted or top-dose-only effect, or another doubt; inactive = no such curve, though single readings can be large; an effect the other way counts as inactive or inconclusive.

SMILES	KB-V1 cytotox	ASM inhibitor	SW480 rerep	MCF10A rereplic	Giardia killer	KB-3-1 cytotox
COc1ccc(CC(=O)Nc2cccc(-c3nnc(-c4cccc(C)c4)o3)c2)cc1OC	?	-2.5%	-3.5%[9.22 µM]	?	5.4	i
O=C(CSc1ccc2ccccc2n1)N1CCC(c2noc3ccc(F)cc23)CC1	9.2µM*	-14.6%	9.2%	?	5.4	i
COc1ccc(NC(=O)CN(C)C(C)C(=O)N2CCCCC2)cc1 (configuration not stated)	11.6µM*	2.0%	-5.8%	-4.4%	-0.7	i
Cc1ccc(C(=O)Nc2cccc3[nH]c(C(F)(F)F)nc23)cc1	18.4µM*	-1.9%	25.3%	?	11.1	16.4µM*
COc1cc(C2C(C#N)=C(N)Oc3cc(O)ccc32)cc(OC)c1OC (configuration not stated)	?	-0.2%	-1.3%	0.6%	-2.4	2.91µM*
O=C(Nc1ncc2c(n1)-c1ccccc1OC2)c1ccc(F)cc1	i	35.5%	-3.7%	1.0%	-4.5	?
COc1ccc(-n2c(O)c(C=Nc3ccccc3)c3ccccc3c2=O)cc1	i	29.6%	?	?	-15.0	?
O=C(Cc1cccs1)NC(c1ccccc1)c1ccccc1	i	2.2%	-12.3%	-44.6%	15.7	i
O=C(c1cc2ccccc2oc1=O)N(Cc1ccco1)CC1CCCO1 (configuration not stated)	11.6µM*	4.8%	-8.3%	15.0%	2.0	i
CCOC(=O)C(=O)N1CCC(Cc2ccccc2)CC1	i	1.1%	-2.4%	7.1%	12.7	i
COc1ccc(/C=C/C(=O)c2ccc[nH]2)c(OC)c1OC	?	41.2%	3.1%	6.7%	4.7	i
Cc1onc(-c2c(F)cccc2Cl)c1C(=O)NC1CCCCCC1	i	-3.6%	2.5%	?	9.6	i
COc1ccccc1/C=C1\CCC(C2CCCC2)C1=O (configuration not stated)	i	-10.1%	-2.5%	18.4µM*	-6.5	i
O=C(c1ccco1)N1CCN(C(=O)C(Sc2ccccc2)c2ccccc2)CC1 (configuration not stated)	20.6µM*	7.4%	-4.4%	?	-1.7	?
O=C(CCNS(=O)(=O)c1ccc(OC(F)(F)F)cc1)N1CCN(C/C=C/c2ccccc2)CC1	6.51µM*	3.0%	2.0%	?	19.1	?
CC(=O)N1N=C(c2ccc(Cl)cc2)CC1c1ccco1 (configuration not stated)	i	-1.1%	-4.2%	6.0%	-15.4	i
C[C@@]12C(=O)Nc3ccc(F)cc3C(=O)N1[C@H]1c3cc(Cl)ccc3OC[C@@H]1[C@@H]2c1ccccc1	i	-20.9%	20.6µM*	18.4µM*	-21.3	?
N#Cc1ccccc1S(=O)(=O)N1CCN(c2nc(-c3cccs3)nc3ccccc23)CC1	i	.	.	.	10.1	i
CCOc1ccc2[nH]c(C(=O)N/N=C/c3ccc(OC)cc3)cc2c1	?	-8.5%	1.16µM*	?	-21.4	1.46µM*
Cc1nc2ccccc2c2oc(C(=O)N3CC(C)CC(C)C3)cc12 (configuration not stated)	i	2.7%	4.2%	12.0%	-11.2	i
O=C(NC1CCCc2ccccc21)c1ccccc1OC(F)F (configuration not stated)	i	-13.3%	-2.9%	10.0%	-25.5	i
CCCCCC(=O)N1CCCC(c2nc(-c3ccc(OC)cc3)no2)C1 (configuration not stated)	?	-2.6%	0.1%	?	-3.3	?
Cc1ccccc1OCC(=O)Nc1ccc(N2CCN(C(=O)c3ccco3)CC2)cc1	7.31µM*	1.0%	-2.2%	0.2%	0.5	?
COCCn1c(C)cc(C(=O)COC(=O)c2n[nH]c3ccccc23)c1C	9.2µM*	-1.4%	2.2%	?	?	i
CC(=O)COc1cc(C)cc2oc(=O)cc(-c3ccccc3)c12	i	5.3%	-0.2%	-5.6%	?	i
SMILES	KB-V1 cytotox	ASM inhibitor	SW480 rerep	MCF10A rereplic	Giardia killer	KB-3-1 cytotox
Cc1ccc(-n2ncc(C(=O)NCCc3ccccc3)c2C2CCN(C(=O)OC(C)(C)C)CC2)c(C)c1	i	.	.	.	.	?
CC(=O)c1c(C)oc2ccc(N(C(C)=O)S(=O)(=O)c3ccc(Br)cc3)cc12	?	-5.9%	-5.0%	?	13.8	i
CC(C)(C)c1ccc(NC(=O)N2CCCN(c3c(Cl)cncc3Cl)CC2)cc1	i	-4.3%	?	7.31µM*	4.7	i
Cc1cccc(C2=NN(c3ccc(Br)cc3)[C@@H](C(=O)N3CCOC3=O)[C@@H]2c2ccc(F)cc2)c1	i	i	9.2µM*	?	0.6	i
CCOC(=O)c1ccc(NC(=O)Cn2c(=O)cc(C(F)(F)F)c3c(C)nn(C)c32)cc1	i	.	.	.	.	i
Cc1ccc(N(CC(O)Cn2nc(C)cc2C)S(=O)(=O)c2ccc3ccccc3c2)cc1 (configuration not stated)	5.8µM*	-2.4%	7.4%	4.4%	21.5	i
COc1cccc(NC(=O)C(c2ccccc2)N2CCCC2)c1 (configuration not stated)	?	4.9%	-1.7%	0.3%	-2.0	i
Cc1sc2ncnc(N3CCC(C(=O)Nc4ccccc4C(C)(C)C)CC3)c2c1C	?	-2.4%	?	18.0%	-2.4	i
CCc1cccc(C)c1NC(=O)C(CC)Sc1nncn2c1cc1occc12 (configuration not stated)	i	.	.	.	.	i
COc1cc(/C=C2\SC(=S)N(CCC(=O)Nc3ccc(O)cc3)C2=O)cc(OC)c1OC	i	-5.1%	?	16.4µM*	16.1	i
Cc1cc(NC(=O)c2c(-c3ccccc3Cl)noc2C)no1	13µM*	1.5%	-4.9%	3.8%	-0.4	i
O=C(Nc1ccc(F)c(F)c1)c1cnn2c1NC(=C1CC1)C=C2C(F)(F)F	i	.	.	.	.	?
CC(=O)c1ccc(NS(=O)(=O)c2ccc3ccccc3c2)cc1	16.4µM*	-2.9%	-11.0%	6.6%	6.6	i
O=C(O)c1cc(N/N=C/c2cccc3ccccc23)ccc1Cl	i	15.1%	-1.4%	23.1µM*	4.5	i
O=C(N/N=C/c1ccc2c(c1)OCO2)c1ccccn1	14.6µM*	1.6%	8.4%	2.8%	-3.1	?
COc1ccc(Cn2nnnc2CN(Cc2cc3ccc(C)cc3[nH]c2=O)C2CCCC2)cc1	?	-10.5%	-0.8%	11.5%	-4.0	i
COC(=O)c1ccc(NC(=O)CN2C(=O)CC(c3ccccc3)Sc3ccccc32)cc1 (configuration not stated)	?	.	.	.	.	i
Cn1cc([N+](=O)[O-])c(C(=O)Nc2cc(Oc3ccccc3)cc([N+](=O)[O-])c2)n1	?	-4.8%	4.11µM*	2.91µM*	-17.0	?
COC(=O)c1c(C)oc2ccc(N(C(=O)c3ccncc3)S(=O)(=O)c3ccc(Br)cc3)cc12	i	.	.	.	.	i
O=C(CN1CCN(C(=O)C2CC2)CC1)Nc1cc(C(F)(F)F)cc(C(F)(F)F)c1	20.6µM*	-3.8%	-1.6%	4.5%	-16.8	i

Screening data from PubChem.
